Activity calls are given as the source filed them. The rule behind the calls is not given here.
Assay: Vero 76 cell cytotoxicity, dose response, cytotoxicity control, set 5 (AID 624069)
Conditions: Vero 76 cells cytotoxicity; series mostly up to 25 µM

| Compound | outcome |
| --- | --- |
| CN1CCN(Cc2nc3ccc([N+](=O)[O-])cc3c(=O)n2-c2ccccc2F)CC1 | inactive |
| CCN1CCN(Cc2nc3ccccc3c(=O)n2-c2ccccc2F)CC1 | inactive |
| CCN1CCN(Cc2nc3ccc([N+](=O)[O-])cc3c(=O)n2-c2cccc(F)c2)CC1 | inactive |
| CCN1CCN(Cc2nc3ccc(C(F)(F)F)cc3c(=O)n2-c2ccccc2F)CC1 | inactive |
| CC(C)(C)OC(=O)N1CCN(Cc2nc3ccc([N+](=O)[O-])cc3c(=O)n2-c2ccccc2F)CC1 | inactive |
| CCN1CCN(Cc2nc3ccc([N+](=O)[O-])cc3c(=O)n2-c2ccc(F)cc2)CC1 | inactive |
| O=C(NCc1ccco1)C1CCN(C(=O)c2cc3sccc3n2Cc2ccc(F)cc2)CC1 | inactive |
| CCN1CCN(Cc2nc3ccc([N+](=O)[O-])cc3c(=O)n2-c2ccccc2F)CC1 | inactive |
| O=c1c2cc([N+](=O)[O-])ccc2nc(CN2CCNCC2)n1-c1ccccc1F | inactive |
| CCN1CCN(Cc2nc3ccc([N+](=O)[O-])cc3c(=O)n2-c2ccccc2)CC1 | inactive |

Reference: PubChem BioAssay AID624069 (Southern Research Specialized Biocontainment Screening …, 2012)
